Here are results for eight compounds from ChEMBL document CHEMBL3988442, “University of Dundee, Small-Polar-MMV Screening Library” (2021).

For some of these results: Entries with a potency or affinity are not part of this list.

What all share (design): scale not given: direction of the effect not stated beside the values
Test [1] deals with Protein translocase subunit SecA (Escherichia coli (strain K12)) (UniProt P10408). Briefly: Assay to Identify E. coli SecA ATPase Inhibitors. The format is functional. The following applies: 30 µM.
Sequence of Protein translocase subunit SecA (Escherichia coli (strain K12)) (P10408 whole entry): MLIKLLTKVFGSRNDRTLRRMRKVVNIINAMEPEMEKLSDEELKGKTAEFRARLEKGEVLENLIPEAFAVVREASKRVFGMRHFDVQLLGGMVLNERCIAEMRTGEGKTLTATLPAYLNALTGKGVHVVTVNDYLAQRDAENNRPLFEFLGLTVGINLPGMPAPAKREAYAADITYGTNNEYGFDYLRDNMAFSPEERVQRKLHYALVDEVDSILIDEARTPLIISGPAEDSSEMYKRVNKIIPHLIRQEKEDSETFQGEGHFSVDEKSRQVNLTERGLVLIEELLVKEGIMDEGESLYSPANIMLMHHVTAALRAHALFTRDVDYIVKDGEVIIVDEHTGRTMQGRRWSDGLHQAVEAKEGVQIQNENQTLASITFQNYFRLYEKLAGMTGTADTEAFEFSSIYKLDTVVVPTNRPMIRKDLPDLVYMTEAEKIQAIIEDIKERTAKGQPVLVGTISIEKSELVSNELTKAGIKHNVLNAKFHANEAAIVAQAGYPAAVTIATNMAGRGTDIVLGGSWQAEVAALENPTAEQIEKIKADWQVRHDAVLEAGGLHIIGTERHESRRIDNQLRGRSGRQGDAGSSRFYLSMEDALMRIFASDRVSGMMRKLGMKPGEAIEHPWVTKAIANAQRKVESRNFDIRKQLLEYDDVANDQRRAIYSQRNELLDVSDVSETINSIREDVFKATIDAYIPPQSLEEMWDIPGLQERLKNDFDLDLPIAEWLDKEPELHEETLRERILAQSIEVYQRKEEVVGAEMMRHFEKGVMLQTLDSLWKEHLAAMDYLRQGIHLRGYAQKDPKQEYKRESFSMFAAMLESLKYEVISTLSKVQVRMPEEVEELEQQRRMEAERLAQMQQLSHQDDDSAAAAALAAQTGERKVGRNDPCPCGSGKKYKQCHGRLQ
Test [2] deals with T1, Ubiquitin-activating enzyme e1, putative (Leishmania donovani (strain BPK282A1)) (UniProt E9BSI1).
T1 sequence (whole entry): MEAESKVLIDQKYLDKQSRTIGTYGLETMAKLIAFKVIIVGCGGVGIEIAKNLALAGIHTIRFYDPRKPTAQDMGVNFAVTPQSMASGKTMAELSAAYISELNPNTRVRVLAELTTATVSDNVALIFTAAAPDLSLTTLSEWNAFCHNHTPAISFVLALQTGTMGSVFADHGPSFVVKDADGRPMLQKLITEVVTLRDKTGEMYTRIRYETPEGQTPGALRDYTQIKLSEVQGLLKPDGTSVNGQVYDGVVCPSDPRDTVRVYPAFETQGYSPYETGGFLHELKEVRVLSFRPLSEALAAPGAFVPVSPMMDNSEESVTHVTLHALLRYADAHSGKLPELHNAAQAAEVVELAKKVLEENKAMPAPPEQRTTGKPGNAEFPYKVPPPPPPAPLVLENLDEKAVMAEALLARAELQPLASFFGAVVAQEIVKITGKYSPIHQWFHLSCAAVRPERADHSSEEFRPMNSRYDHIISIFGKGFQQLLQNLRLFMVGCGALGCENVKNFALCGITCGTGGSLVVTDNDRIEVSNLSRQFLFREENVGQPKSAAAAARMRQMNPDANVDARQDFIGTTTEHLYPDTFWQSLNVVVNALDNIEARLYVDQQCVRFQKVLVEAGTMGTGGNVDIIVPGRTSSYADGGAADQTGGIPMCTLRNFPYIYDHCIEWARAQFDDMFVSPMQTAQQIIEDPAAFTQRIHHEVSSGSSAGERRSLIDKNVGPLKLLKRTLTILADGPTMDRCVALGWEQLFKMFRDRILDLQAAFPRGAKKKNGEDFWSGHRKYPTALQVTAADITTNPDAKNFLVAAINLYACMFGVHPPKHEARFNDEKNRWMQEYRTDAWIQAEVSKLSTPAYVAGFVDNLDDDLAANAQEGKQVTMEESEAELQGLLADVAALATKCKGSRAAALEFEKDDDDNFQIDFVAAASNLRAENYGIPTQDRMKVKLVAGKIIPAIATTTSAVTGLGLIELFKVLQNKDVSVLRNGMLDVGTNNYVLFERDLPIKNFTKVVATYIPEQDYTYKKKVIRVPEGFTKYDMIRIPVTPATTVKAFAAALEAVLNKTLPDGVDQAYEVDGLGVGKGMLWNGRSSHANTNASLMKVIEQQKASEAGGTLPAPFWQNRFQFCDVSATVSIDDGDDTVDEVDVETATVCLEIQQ
Briefly: Leishmania donovani Ubiquitin Activating Enzyme (LdE1). The class given is functional. Particulars: 30 µM.

The target in test [3] is AMP-activated protein kinase, AMPK (Homo sapiens) (UniProt P54646+O43741+P54619+Q9UGJ0+Q9Y478+Q13131+Q9UGI9). Put plainly: AMP-dependent Kinase enzyme assay. An in vitro enzyme assay that detects ADP turnover that is directly proportional to AMPK activity. This uses naive AMPK that is activated during the assay with MK-8722. The class given is functional. Particulars: 30 µM.

For test [4], the target named is Sialic acid-binding Ig-like lectin 9 (Homo sapiens) (UniProt Q9Y336). Put plainly: Hs-Siglec9 ALPHAscreen SOP 20170721. The following applies: 10 µM. (In Alpha technology, singlet oxygen from a donor bead excites a nearby acceptor bead.)
Sequence of Sialic acid-binding Ig-like lectin 9 (Homo sapiens) (Q9Y336 whole entry): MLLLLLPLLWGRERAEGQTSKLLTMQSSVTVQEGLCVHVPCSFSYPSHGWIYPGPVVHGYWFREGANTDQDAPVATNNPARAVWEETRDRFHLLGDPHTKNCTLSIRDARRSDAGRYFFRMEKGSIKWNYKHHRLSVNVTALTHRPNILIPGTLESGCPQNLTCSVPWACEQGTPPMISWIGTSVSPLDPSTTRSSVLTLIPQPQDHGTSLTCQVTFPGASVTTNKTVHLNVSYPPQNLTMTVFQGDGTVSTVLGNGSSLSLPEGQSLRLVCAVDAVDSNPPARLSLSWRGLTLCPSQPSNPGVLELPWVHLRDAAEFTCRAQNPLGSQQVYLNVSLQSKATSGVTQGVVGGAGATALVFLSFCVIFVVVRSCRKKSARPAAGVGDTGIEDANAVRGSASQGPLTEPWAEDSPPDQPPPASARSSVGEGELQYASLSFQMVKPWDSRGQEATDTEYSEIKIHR
In another test the test system is Trypanosoma cruzi. Briefly: Trypanosoma cruzi phosphomannomutase and mannose-1-phosphate guanylyltransferase assay. The class given is functional. Particulars: 10 µM.
Test [5] concerns the target T2, Arginase-2, mitochondrial (Homo sapiens) (UniProt P78540).
T2 sequence (whole entry): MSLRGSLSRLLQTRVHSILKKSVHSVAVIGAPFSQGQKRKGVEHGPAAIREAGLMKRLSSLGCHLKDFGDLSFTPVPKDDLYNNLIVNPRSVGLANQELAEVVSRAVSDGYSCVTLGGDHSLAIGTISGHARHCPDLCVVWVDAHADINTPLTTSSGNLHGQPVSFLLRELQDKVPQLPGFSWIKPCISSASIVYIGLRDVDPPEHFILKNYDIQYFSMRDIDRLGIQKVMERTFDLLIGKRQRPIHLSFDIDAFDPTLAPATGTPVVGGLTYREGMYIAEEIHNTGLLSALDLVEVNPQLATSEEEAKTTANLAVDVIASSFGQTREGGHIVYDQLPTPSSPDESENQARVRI
Put plainly: in vitro enzyme assay to detect the production of urea directly proportional to the activity of Arginase II. Further: in the data most compounds retested in dose-response had high values. The following applies: 33.3 µM. The format is functional.

The target of test [6] is T3, Proteasome subunit beta (Trypanosoma cruzi) (UniProt O96673).
T3 sequence (whole entry): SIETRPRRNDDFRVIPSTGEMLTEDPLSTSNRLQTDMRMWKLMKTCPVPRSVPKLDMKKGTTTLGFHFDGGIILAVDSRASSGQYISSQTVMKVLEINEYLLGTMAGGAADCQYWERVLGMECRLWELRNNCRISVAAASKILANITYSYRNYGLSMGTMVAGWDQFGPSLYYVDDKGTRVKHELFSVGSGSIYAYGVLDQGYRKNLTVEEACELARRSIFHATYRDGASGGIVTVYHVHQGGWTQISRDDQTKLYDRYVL
Put plainly: Trypanosoma cruzi proteasome chymotrypsin-like activity (TcProtChymo) assay. Further: in the data most compounds retested in dose-response had high values. The format is functional. Particulars: 9.37 µM.

A further test is filed under the species Homo sapiens. Put plainly: To identify inhibition of the IFN signalling (Jak-Stat) pathway via expression of an eGFP reporter gene under the control of an IFN-stimulated response element (ISRE) containing MxA promoter. The following applies: 30 µM. The format is functional. For orientation: Reporter assays use an easily measured gene product as a stand-in for the process of interest.

The target of test [7] is T4, Tyrosyl-tRNA synthetase, putative (Trypanosoma cruzi (strain CL Brener)) (UniProt Q4DSP6).
T4 sequence (whole entry): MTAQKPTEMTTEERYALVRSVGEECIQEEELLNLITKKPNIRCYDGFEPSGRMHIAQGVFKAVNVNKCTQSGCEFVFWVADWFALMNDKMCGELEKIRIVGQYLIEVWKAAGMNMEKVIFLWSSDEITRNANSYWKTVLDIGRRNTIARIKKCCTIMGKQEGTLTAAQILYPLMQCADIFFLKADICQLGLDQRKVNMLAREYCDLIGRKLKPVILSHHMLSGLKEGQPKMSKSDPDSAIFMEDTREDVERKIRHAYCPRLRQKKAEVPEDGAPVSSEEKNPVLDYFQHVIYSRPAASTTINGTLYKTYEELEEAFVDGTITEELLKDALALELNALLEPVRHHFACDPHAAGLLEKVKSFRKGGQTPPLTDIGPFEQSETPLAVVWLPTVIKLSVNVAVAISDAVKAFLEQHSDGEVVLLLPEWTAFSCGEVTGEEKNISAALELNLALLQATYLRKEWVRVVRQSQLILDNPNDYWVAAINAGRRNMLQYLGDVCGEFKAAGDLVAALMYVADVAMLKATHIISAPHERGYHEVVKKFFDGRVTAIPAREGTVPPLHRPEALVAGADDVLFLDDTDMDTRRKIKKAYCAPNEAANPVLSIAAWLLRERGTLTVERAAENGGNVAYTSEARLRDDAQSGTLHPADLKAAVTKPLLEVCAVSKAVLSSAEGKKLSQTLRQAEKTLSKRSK
Put plainly: Trypanosoma cruzi tyrosyl tRNA synthetase (TcYRS) _High Tyrosine SOP. Further: in the data most compounds retested in dose-response had high values. The class given is functional. Particulars: 30 µM.

Test [8] concerns the target T4, Tyrosyl-tRNA synthetase, putative (Trypanosoma cruzi (strain CL Brener)). Briefly: Trypanosoma cruzi tyrosyl tRNA synthetase (TcYRS) SOP. The following applies: 30 µM. The class given is functional.
The target of test [9] is Chromo domain-containing protein 1 (Saccharomyces cerevisiae (strain ATCC 204508 / S288c) (Baker's yeast)) (UniProt P32657). Briefly: ScCHD-1 Enzyme Inhibition Assay. Further: in the data most compounds retested in dose-response had high values. The class given is functional. The following applies: 30 µM.
Sequence of Chromo domain-containing protein 1 (Saccharomyces cerevisiae (strain ATCC 204508 / S288c) (Baker's yeast)) (P32657 whole entry, the tested form may be a part): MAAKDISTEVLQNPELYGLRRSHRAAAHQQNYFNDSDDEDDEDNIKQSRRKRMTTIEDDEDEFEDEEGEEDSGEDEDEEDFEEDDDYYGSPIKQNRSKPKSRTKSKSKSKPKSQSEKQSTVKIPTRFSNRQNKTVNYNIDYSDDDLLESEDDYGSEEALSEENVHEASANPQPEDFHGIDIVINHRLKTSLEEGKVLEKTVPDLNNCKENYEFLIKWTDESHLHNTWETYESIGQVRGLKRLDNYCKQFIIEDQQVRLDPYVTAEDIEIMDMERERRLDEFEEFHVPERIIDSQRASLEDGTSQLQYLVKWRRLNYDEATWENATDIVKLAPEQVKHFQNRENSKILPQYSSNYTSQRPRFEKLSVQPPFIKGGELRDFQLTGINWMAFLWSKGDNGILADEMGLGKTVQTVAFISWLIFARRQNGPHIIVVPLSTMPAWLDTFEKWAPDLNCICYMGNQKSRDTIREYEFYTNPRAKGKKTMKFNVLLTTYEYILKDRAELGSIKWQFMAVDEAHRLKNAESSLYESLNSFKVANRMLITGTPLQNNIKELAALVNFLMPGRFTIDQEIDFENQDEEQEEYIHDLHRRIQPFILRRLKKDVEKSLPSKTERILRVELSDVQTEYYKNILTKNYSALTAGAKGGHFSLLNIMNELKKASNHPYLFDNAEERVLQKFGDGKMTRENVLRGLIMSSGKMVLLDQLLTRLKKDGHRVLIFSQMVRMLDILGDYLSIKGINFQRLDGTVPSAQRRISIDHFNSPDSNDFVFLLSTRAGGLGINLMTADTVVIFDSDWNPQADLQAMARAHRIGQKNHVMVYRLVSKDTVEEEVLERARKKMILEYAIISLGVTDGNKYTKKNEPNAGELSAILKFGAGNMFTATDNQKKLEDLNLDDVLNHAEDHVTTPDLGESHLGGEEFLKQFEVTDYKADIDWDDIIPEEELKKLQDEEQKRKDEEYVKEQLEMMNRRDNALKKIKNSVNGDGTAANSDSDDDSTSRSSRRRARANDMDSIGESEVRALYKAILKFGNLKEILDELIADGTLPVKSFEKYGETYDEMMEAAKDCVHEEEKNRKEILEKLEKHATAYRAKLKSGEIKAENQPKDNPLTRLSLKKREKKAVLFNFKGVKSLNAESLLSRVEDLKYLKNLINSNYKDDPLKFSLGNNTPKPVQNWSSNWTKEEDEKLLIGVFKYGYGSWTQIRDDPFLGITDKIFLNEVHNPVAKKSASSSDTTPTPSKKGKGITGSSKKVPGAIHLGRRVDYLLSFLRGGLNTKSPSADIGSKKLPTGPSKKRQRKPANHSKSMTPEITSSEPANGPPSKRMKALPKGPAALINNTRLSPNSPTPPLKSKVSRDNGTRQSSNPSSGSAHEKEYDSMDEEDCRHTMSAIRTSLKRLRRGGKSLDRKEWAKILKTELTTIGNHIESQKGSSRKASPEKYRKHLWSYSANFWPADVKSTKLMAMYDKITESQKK

Take `O=C(c1ccno1)N1CC[C@@H]2O[C@@H](COCCN3CCCC3)CC[C@@H]21`: the Percent Effect in [1] was -3.63%; in test [2], 10.8%; in test [3], 1.12%; in [4], -3.29%; with Trypanosoma cruzi it was 1.66%; in test [5], -1.59%. Besides, the Percent Effect is 21.2% in test [6]; -0.519% in the test listed under Homo sapiens; 5.41% in test [7]; 15.4% in test [8]; -2.39% in test [9].
In the case of `CCOc1ccc(CC(CNC(=O)c2occc2C)C(N)=O)cc1` (stereo not drawn), the Percent Effect in test [1] was -5.57%; in test [2], 10.4%; in test [3], -18.6%; in test [4] it was -5.56%; in the test on Trypanosoma cruzi, -3.23%; in test [5], 1.47%. Also, the Percent Effect in test [6] is 3.64%; in the test filed under Homo sapiens, 9.64%; in test [7], 7.62%; in [8], 11.8%; in test [9], -12.3%.
In the case of `COc1ncccc1C(=O)N1CCC(c2nnc(C3CC3)o2)CC1`, the Percent Effect in test [1] was -1.83%; in [2], 10.4%; in test [3] it was 11.3%; in test [4], 3.07%; with Trypanosoma cruzi it was -5.82%; in test [5], 16.1%. The Percent Effect in test [6] is 9.75%; in the test listed under Homo sapiens it was -6.69%; in [7], 4.23%; in [8], 11.5%; in test [9], -9.2%.
For the compound `Cc1nn(C)c(N2CCOCC2)c1CNCc1ccnc(N(C)C)c1`, the Percent Effect in test [1] is -1.81%; in [2], 10.4%; in test [3] it was -5.9%; in [4] it was -0.165%; with Trypanosoma cruzi, -2.64%; in [5] it was 0.21%. Also, the Percent Effect in [6] is 10.6%; in the test filed under Homo sapiens, 25.3%; in test [7], 3.81%; in test [8] it was 14.1%; in test [9], -2.85%.
With `Cc1cnn(CCNCc2ccccc2OCc2cccnc2)c1`, the Percent Effect is -4.98% in [1]; -3.8% in test [2]; 2.64% in test [3]; 6.26% in [4]; -1.95% in the test on Trypanosoma cruzi; 1.5% in [5]. Further, the Percent Effect in [6] was 17%; in the test listed under Homo sapiens, 5.87%; in test [7], 5.21%; in [8], 5.06%; in test [9] it was -13%.
For the compound `c1coc(CN2CCCC3(COCCN(Cc4c[nH]nn4)C3)C2)c1` (stereo not drawn), the Percent Effect in [1] was -3.44%; in [2], 8%; in test [3] it was 2.62%; in test [4] it was 8.5%; in the test on Trypanosoma cruzi it was -0.193%; in [5] it was -23.1%. Also, the Percent Effect in test [6] was 10.9%; in the test filed under Homo sapiens it was -4.99%; in test [7], 7.29%; in test [8] it was 10%; in test [9], -7.03%.
Consider `CN1N=C(C(=O)N2CCCC(CCc3c(F)cccc3F)C2)CCC1=O` (stereo not drawn), for which the Percent Effect was -4.37% in test [1]; 2.7% in test [2]; 0.625% in test [3]; 7.41% in [4]; 1.74% in the test with Trypanosoma cruzi; 0% in test [5]. Also, the Percent Effect in [6] was 1.21%; in the test filed under Homo sapiens it was 4.11%; in test [7], 3.7%; in test [8] it was 7.32%; in test [9], -1.23%.
For `Cc1cnn(CC2CCCN2Cc2cc(=O)n3ccccc3n2)c1` (stereo not drawn), the Percent Effect is -4.27% in test [1]; -2.7% in test [2]; -0.318% in test [3]; -1.03% in test [4]; 2.05% with Trypanosoma cruzi; 2.73% in test [5]. Further, the Percent Effect in test [6] is 16.7%; in the test filed under Homo sapiens, -16.2%; in [7], 7.53%; in test [8], 8.64%; in test [9], -4.06%.
